Screening data (PubChem BioAssay)
Pf growth 48h = P. falciparum growth inhibition at 48 hours (one generation). P. falciparum luciferase growth in erythrocytes, 48 h. Potency, µM (series often up to 28.7 µM), actives largely listed as inhibitors. hit rate 5.9% among 310,000
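Compounds are pin-transferred into medium, infected erythrocytes (2% hematocrit, 0.1% parasitemia final) are added, and plates sit one parasite generation at 37 C in 5% CO2. Detection reagent is then added and luminescence measured.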
AmpC inh detg = blocks E. coli AmpC beta-lactamase in detergent assay; P00811; AmpC hydrolysis of nitrocefin, absorbance 480 nm, 0.01% Triton; Potency, µM (doses to about 114 µM), usual class: inhibitors; hit rate 0.041% among 370,000; AID 485294; further: nearly all actives have a fitted effect of over 25% in size
Target sequence (P00811 whole entry, looked up): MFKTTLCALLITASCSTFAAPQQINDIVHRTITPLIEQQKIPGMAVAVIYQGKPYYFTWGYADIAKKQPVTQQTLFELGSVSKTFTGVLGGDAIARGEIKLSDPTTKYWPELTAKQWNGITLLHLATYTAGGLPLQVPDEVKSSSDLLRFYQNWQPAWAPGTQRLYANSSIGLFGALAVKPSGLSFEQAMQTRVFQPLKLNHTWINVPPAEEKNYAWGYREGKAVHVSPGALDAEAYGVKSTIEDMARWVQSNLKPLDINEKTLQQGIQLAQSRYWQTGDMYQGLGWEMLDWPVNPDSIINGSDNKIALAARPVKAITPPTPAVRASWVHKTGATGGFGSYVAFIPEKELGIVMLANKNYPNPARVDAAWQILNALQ
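AmpC (5.3 nM in the dispensed reagent) in 20 mM phosphate pH 7.0 with 0.01% (detergent screen) or 0.0001% Triton X-100 was preincubated with compounds for 15 min at room temperature. Nitrocefin was then added from an 800 uM solution, and hydrolysis was followed at 480 nm.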
Sm TGR inh = blocks Schistosoma mansoni thioredoxin glutathione reductase | Q962Y6 | purified TGR, DTNB reduction, TNB absorbance 405 nm | Potency, µM (highest dose often 114 µM), usual class: inhibitors | hit rate 3% among 360,000 | AID 485364; further: nearly all actives have a fitted effect of over 60% in size
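First, TGR (20 nM dispensed) and NADPH were mixed with compound. Second, a 15 min room-temperature incubation followed. Third, further NADPH and then DTNB were added to start the reaction. Finally, TNB absorbance was monitored kinetically.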
AmpC inh no detg = AmpC beta-lactamase inhibition without detergent; P00811; AmpC nitrocefin hydrolysis, absorbance 480 nm, 0.0001% Triton; Potency, µM (top dose mostly 57.1 µM), actives largely listed as inhibitors; hit rate 0.52% among 330,000; further: nearly all actives have a fitted effect of over 20% in size
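AmpC (5.3 nM in the dispensed reagent) in 20 mM phosphate pH 7.0 with 0.01% (detergent screen) or 0.0001% Triton X-100 was preincubated with compounds for 15 min at room temperature. Nitrocefin was then added from an 800 uM solution, and hydrolysis was followed at 480 nm.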
Pf growth 96h = inhibits malaria parasite growth, 96 h | AID 504834 | P. falciparum luciferase reporter growth, 96 h | Potency, µM (doses to about 28.7 µM), usual class: inhibitors | hit rate 6.9% among 320,000
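Plates of compound plus infected erythrocytes (2% hematocrit, 0.05% parasitemia final) incubate 96 hours, 37 C, 5% CO2. Detection reagent added; reduced luminescence from the parasites' luciferase reporter flags inhibition.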
SARS PLP yeast = SARS-CoV PLP inhibition in yeast. Potency, µM (top dose mostly 32.9 µM), actives largely listed as activators. S. cerevisiae expressing SARS-CoV PLpro, growth rescue. hit rate 0.19% among 330,000; calls by dose curve; further: nearly all actives have a fitted effect of over 55% in size
Of the large screens only hits and unclear results are named; the others gave an inactive call; ! = a repeat was not active. Shown are actives, neighbours in structure and some others; about 12% of the full set was active somewhere. Unless noted, the call rests on the fitted dose curve; in most records, active means well fitted curve in the direction sought with a large enough effect; inconclusive means small, poorly fitted or top-dose-only effect, or another doubt; inactive means no such curve, though single readings can be large; an effect the other way counts as inactive or inconclusive.

COc1ccc(-n2c(=O)c3ccccc3n(Cc3ccccc3C)c2=O)c(OC)c1	none (no result: Pf growth 48h, AmpC inh no detg, Pf growth 96h, SARS PLP yeast)
O=C(Nc1ccc(N2CCN(C(=O)c3ccco3)CC2)cc1)c1ccc(Br)cc1	Pf growth 48h inconclusive, Pf growth 96h inconclusive
COc1ccccc1N1CCN(C(=O)c2c(-c3ccccc3)noc2C)CC1	Pf growth 96h inconclusive
CCOC(=O)C1CCN(C(=O)Cn2c(=O)oc3cc(S(=O)(=O)N4CCC(C)CC4)ccc32)CC1	none (no result: Pf growth 48h, AmpC inh no detg, Pf growth 96h, SARS PLP yeast)
COc1ccccc1CNC(=O)CCCn1nc(C)c2c(C)n(-c3ccccc3)nc2c1=O	Pf growth 96h 11.7µM
COc1ccc(/C=N/Nc2ccc(C(=O)O)cc2)c(OC)c1OC	Pf growth 96h inconclusive
COc1ccc(C(=O)Nc2ccc(C(=O)N3CCC(C)CC3)cc2)cc1OC	Pf growth 48h inconclusive, Pf growth 96h 2.6µM
CSCC[C@@H](C(=O)NCc1cccs1)N1Cc2ccccc2C1=O	Pf growth 96h 8.3µM (no result: Pf growth 48h)
Cc1ccc(S(=O)(=O)n2nc(-c3ccccc3)nc2NCc2ccc(Cl)cc2)cc1	none (no result: Pf growth 48h, AmpC inh no detg, Pf growth 96h, SARS PLP yeast)
O=C(NCc1ccc2c(c1)OCO2)c1ccccc1	none
O=C(NC1CCCCCC1)c1ccc(CN2CCOCC2)cc1	Pf growth 96h 10.4µM
COC(=O)[C@@]1(Cc2ccc(OC)cc2)[C@H]2c3cc(C(=O)N(C)C)n(Cc4ccc(OC(F)(F)F)cc4)c3C[C@H]2CN1C(=O)c1ccccc1	Pf growth 48h inconclusive, AmpC inh detg inconclusive, Pf growth 96h 3.29µM
CC(C)Cc1ccc(CN2CCCC(NC(=O)c3cccc(-n4cnnc4)c3)C2)cc1 (stereo not drawn)	Pf growth 48h 13µM
Cc1ccc(S(=O)(=O)Nc2cc3c(C(=O)Nc4ccccc4)c(C)oc3c3ccccc23)cc1	Pf growth 48h inconclusive, Pf growth 96h 1.65µM
COCC(C)NC(=O)c1cc2c(=O)n3cccc(C)c3nc2s1 (stereo not drawn)	none (no result: Pf growth 48h, AmpC inh no detg, Pf growth 96h, SARS PLP yeast)
COc1ccc(CCN(Cc2cc3cccc(C)c3n3nnnc23)C(=O)c2ccncc2)cc1OC	none
CCOC(=O)c1ccc(NC(=O)Nc2ncc(Cl)cc2Cl)cc1	Sm TGR inh 40µM
Cc1ccc2[nH]c(=O)c(CN(CCCO)S(=O)(=O)c3c(C)ccc4nsnc34)cc2c1	AmpC inh detg inconclusive, Pf growth 96h 5.86µM
O=C(Cc1ccccc1)N(Cc1cccnc1)c1nc2ccc(F)cc2s1	none (no result: Pf growth 48h, AmpC inh no detg, Pf growth 96h, SARS PLP yeast)
Cc1cc(C(=O)CN2C(=O)NC3(CCCc4ccccc43)C2=O)c(C)n1Cc1ccccc1 (stereo not drawn)	Pf growth 96h 1.17µM (no result: Pf growth 48h)
COc1ccccc1NC(=O)Cn1c(=O)n(Cc2nc(-c3ccccc3)no2)c(=O)c2ccccc21	none (no result: Pf growth 48h, AmpC inh no detg, Pf growth 96h, SARS PLP yeast)
O=C(NCc1cccnc1)C1c2ccccc2C(=O)N1C1CCCC1 (stereo not drawn)	AmpC inh detg inconclusive, AmpC inh no detg 20µM
CSc1ccc(-c2nc(CN3CCCCC3c3cccnc3)c(C)o2)cc1 (stereo not drawn)	Pf growth 48h 8.3µM
CCOC(=O)c1sc(/S(C)=N\S(=O)(=O)c2cccc(Cl)c2)c2c1CCC=C2 (stereo not drawn)	Pf growth 48h inconclusive, Sm TGR inh 2.8µM, Pf growth 96h inconclusive
COc1cccc(NC(=O)Nc2nnc(N3C(C)CCCC3C)s2)c1 (stereo not drawn)	Pf growth 48h 13µM, Pf growth 96h inconclusive
COc1cc(/C=C/c2cccc[n+]2C)ccc1OCC(=O)Nc1cccc(Cl)c1	Pf growth 48h 0.93µM
Cc1cccc(Oc2ncnc3onc(C)c23)c1	AmpC inh no detg 0.79µM
CCCN(CCC)CC(O)CN(c1ccccc1)S(=O)(=O)c1ccc(C)cc1 (stereo not drawn)	Pf growth 96h inconclusive (no result: Pf growth 48h)
N#Cc1cc(-c2ccccc2)cn(Cc2c(Cl)cccc2Cl)c1=O	Pf growth 48h inconclusive, AmpC inh no detg inconclusive, Pf growth 96h 1.7µM
O=C(CNS(=O)(=O)c1ccc(Br)cc1)N1CCN(c2ccc(F)cc2)CC1	Pf growth 48h inconclusive, Pf growth 96h 13.1µM
CN(C(=O)CSc1nc2ccccc2n1Cc1cccc(C(F)(F)F)c1)c1ccccc1	none (no result: Pf growth 48h, AmpC inh no detg, Pf growth 96h, SARS PLP yeast)
CCOc1cccc(NC(=O)C2CC(=O)N(C)C(=Nc3ccc(F)cc3)S2)c1 (stereo not drawn)	none (no result: Pf growth 48h, AmpC inh no detg, Pf growth 96h, SARS PLP yeast)
COCCN=C1OC(=O)N2C(=O)C3=C4[C@@H](C[C@H]5C(=O)N(c6ccccc6)C(=O)[C@H]5[C@H]4[C@@]12Cc1ccccc1)[C@H]1C(=O)N(c2ccccc2)C(=O)[C@H]1[C@H]3C	Pf growth 48h inconclusive, Pf growth 96h inconclusive
O=C(COc1cc2oc(=O)cc(-c3ccccc3)c2cc1Cl)NC(Cc1c[nH]c2ccc(O)cc12)C(=O)O (stereo not drawn)	AmpC inh detg inconclusive
CCCCn1c2c(c(=N)c3ccccc31)CCC2	Pf growth 48h 0.41µM, Pf growth 96h inconclusive
O=[N+]([O-])c1ccc(Sc2cccc[n+]2[O-])c2nonc12	Pf growth 48h 2.94µM, Sm TGR inh 0.282µM, Pf growth 96h 0.828µM
CCOC(=O)c1ccc(NC(=O)c2ccccc2)cc1	AmpC inh detg inconclusive, AmpC inh no detg 10µM (no result: Pf growth 96h)
CCN(CC(=O)Nc1ccc2c(c1)OCO2)Cc1nc2ccccc2c(=O)[nH]1	Pf growth 48h inconclusive, AmpC inh detg inconclusive, Pf growth 96h inconclusive
Cn1ccnc1SCC(=O)c1ccc([N+](=O)[O-])cc1	AmpC inh detg inconclusive, Pf growth 96h inconclusive (no result: Sm TGR inh)
Cc1c(Cl)cccc1NC(=O)Cn1c(CCC(=O)O)ccc1-c1ccccc1	Sm TGR inh inconclusive
CN(C)CCC(=O)N1c2ccccc2Sc2ccc(Cl)cc21	Pf growth 48h inconclusive (no result: Sm TGR inh)
COc1ccccc1CCNC(=O)C1CCC(=O)N(Cc2ccccc2OC)C1 (stereo not drawn)	none
COc1ccc(C(=O)/C=C2\NCCc3cc(OC)c(OC)cc32)cc1OC	Pf growth 48h 10.4µM, Pf growth 96h 13.1µM
COc1ccccc1NS(=O)(=O)c1ccc(C(=O)NCC(c2ccc(F)cc2)N2CCOCC2)cc1 (stereo not drawn)	none (no result: Pf growth 48h, AmpC inh detg, Sm TGR inh, Pf growth 96h)
COc1ccc(NC(=O)c2oc3ccccc3c2NC(=O)c2cc(C)cc(C)c2)c(OC)c1	none (no result: Pf growth 48h, AmpC inh no detg, Pf growth 96h, SARS PLP yeast)
Cc1ccc(S(=O)(=O)N(CC(=O)NCc2ccncc2)C2CCCCC2)cc1	Pf growth 48h inconclusive, AmpC inh detg inconclusive, Pf growth 96h 8.28µM
COc1ccc(S(=O)(=O)Nc2cc3c4c(oc3c3ccccc23)CCCC4=O)cc1	Pf growth 96h 9.28µM (no result: Pf growth 48h)
Cc1ccc(C)n1-c1ccc(C(=O)NC2CCN(Cc3ccccc3)CC2)cc1	Pf growth 48h inconclusive, Pf growth 96h 11.7µM
CC(=O)Nc1cc2nc(C)n(Cc3ccccc3)c2nc1C	Pf growth 96h inconclusive (no result: Pf growth 48h)
CSc1ccc(C=NNc2ccc(S(=O)(=O)Nc3ccccc3C(=O)O)cc2[N+](=O)[O-])cc1	none (no result: Pf growth 48h, AmpC inh detg, Sm TGR inh, Pf growth 96h)
CC(=O)Nc1ccc(OCC(O)Cn2c(C)nc3ccccc32)cc1 (stereo not drawn)	none (no result: Pf growth 48h)
